Compound activity (PubChem BioAssay)
NS1 inh: influenza NS1 inhibition; Potency, µM (highest dose often 46.1 µM), inactives show at the highest dose activity, positive = more growth; AID 2326; hit rate 0.4% among 270,000; calls by dose curve; further: actives are rising curves; nearly all actives have a fitted effect of over 50% in size
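S. cerevisiae expressing influenza A NS1, grown in glucose, washed, then diluted 1:100 into pH 6.0 -URA galactose medium with 23 nl compound. Growth recovery read as OD600; NS1-free strain serves as control.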
AmpC no deterg: blocks E. coli AmpC beta-lactamase in detergent-free assay; AmpC nitrocefin hydrolysis, absorbance 480 nm, 0.0001% Triton; Potency, µM (top dose mostly 57.1 µM), for inactives: at the highest dose activity change, negative = inhibition, actives largely listed as inhibitors; hit rate 0.52% among 330,000; AID 485341;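 further: plate controls were no compound for no effect and no enzyme for full effect; nearly all actives have a fitted effect of over 20% in size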
Target sequence (P00811 whole entry, looked up): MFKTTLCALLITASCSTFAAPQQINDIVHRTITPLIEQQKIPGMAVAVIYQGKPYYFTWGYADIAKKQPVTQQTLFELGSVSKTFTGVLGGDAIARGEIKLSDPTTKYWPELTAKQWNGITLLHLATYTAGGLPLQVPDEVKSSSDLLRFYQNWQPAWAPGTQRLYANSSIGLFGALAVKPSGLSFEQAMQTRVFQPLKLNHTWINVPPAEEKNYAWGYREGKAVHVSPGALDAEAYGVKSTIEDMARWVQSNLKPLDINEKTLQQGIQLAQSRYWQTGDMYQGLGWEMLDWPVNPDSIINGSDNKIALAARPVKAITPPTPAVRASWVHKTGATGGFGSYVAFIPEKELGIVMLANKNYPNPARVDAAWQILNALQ
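AmpC (5.3 nM in the dispensed reagent) in 20 mM phosphate pH 7.0 with 0.01% (detergent screen) or 0.0001% Triton X-100 was preincubated with compounds for 15 min at room temperature. Nitrocefin was then added from an 800 uM solution, and hydrolysis was followed at 480 nm.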
SARS PLP yeast: blocks SARS-CoV papain-like protease in a yeast assay; S. cerevisiae expressing SARS-CoV PLpro, growth rescue; Potency, µM (series often up to 32.9 µM), for the others: at the top dose activity, positive = growth rescue, actives largely listed as activators; hit rate 0.19% among 330,000; calls by dose curve; further: 0% is about no effect; nearly all actives have a fitted effect of over 55% in size
AmpC detergent: blocks E. coli AmpC beta-lactamase in detergent assay; P00811; AmpC hydrolysis of nitrocefin, absorbance 480 nm, 0.01% Triton; Potency, µM (top dose mostly 114 µM), inactives show at the top dose activity change, negative = inhibition, usual class: inhibitors; hit rate 0.041% among 370,000; AID 485294;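 further: 0% = no-compound wells and -100% = no-enzyme wells; nearly all actives have a fitted effect of over 25% in size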
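AmpC (5.3 nM in the dispensed reagent) in 20 mM phosphate pH 7.0 with 0.01% (detergent screen) or 0.0001% Triton X-100 was preincubated with compounds for 15 min at room temperature. Nitrocefin was then added from an 800 uM solution, and hydrolysis was followed at 480 nm.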
AMA1-RON2 inh: disrupts binding of P. falciparum AMA1 to RON2; AlphaScreen AMA1-biotinylated RON2 peptide binding; Potency, µM (top dose mostly 58.2 µM), for inactives: at the highest dose activity change, negative = inhibition, hits mostly inhibitors; hit rate 0.2% among 360,000;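 further: 0% = vehicle wells and -100% = peptide control; nearly all actives have a fitted effect of over 45% in size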
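AMA1 (3D7) with his tag at 25 nM final met compounds first, then biotinylated RON2 peptide at 25 nM; detection used donor plus acceptor beads, 10 µg/mL apiece, read by AlphaScreen after 30 min at room temperature.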
* = called active by the depositor; ? = inconclusive; . = no result shown; ! = not active in a repeat; [ ] = dose if it differs, or a comment. Compounds with a hit are over-represented: about 0.99% of the library has one in this group of screens. Unless noted, the call rests on the fitted dose curve; in most records, active means well fitted curve in the direction sought with a large enough effect; inconclusive means small, poorly fitted or top-dose-only effect, or another doubt; inactive means no such curve, though single readings can be large; an effect the other way counts as inactive or inconclusive. Potency means the concentration at half of the fitted maximal effect.

SMILES	NS1 inh	AmpC no deterg	SARS PLP yeast	AmpC detergent	AMA1-RON2 inh
CCOc1ccc(CN2CCc3nc(Nc4ccc5c(c4)OCCO5)ncc3C2)cc1	.	.	.	-5%	.
Cc1ccn2c(=O)nc(SCC(=O)NCCc3ccccc3)nc2c1	.	32µM*	2%	?	0%
Cc1ccc(-c2noc(-c3nnn(CC(=O)Nc4ccc(C)c(Cl)c4)c3N)n2)cc1	.	.	.	2%	.
O=[N+]([O-])c1cc(Cl)cc(/C=N/NC(=S)Nc2ccc(S(=O)(=O)N3CCOCC3)cc2)c1O	-8%	-57%	9%	-13%	10µM*
O=C(O)C/C(=C\c1cccc(NC(=O)c2ccccc2Cl)c1)c1nc2ccccc2s1	-80%	16µM*	-2%	-3%	0%
CC(C)C(=O)NC(c1ccco1)c1ccc2cccnc2c1O (stereo not given)	-61%	-26%	?	-12%	20µM*
Cc1ccc(S(=O)(=O)NC(=O)Nc2nnc(C3CC3)s2)cc1	-2%	4.5µM*	0%	2%	24%
Clc1ccc(CN2CCN(c3ncccn3)CC2)c(Cl)c1	-19%	35%	5%	-7%	16µM*
O=C(Cn1cc2c(n1)CCCC2)NCCCN1CCCC1	7%	63%	-1%	7%	8%
N#CC1=C(S)N(c2ccccc2)C(c2ccc(-c3ccc(Cl)c(Cl)c3)o2)NC1=O (stereo not given)	-33%	10µM*	-6%	5%	23%
CCn1c(CCCNC(=O)c2ccc(F)cc2)nc2ccccc21	-10%	35µM*	0%	?	-5%
COc1cccc(C(=O)OCC(=O)NC23CC4CC(CC(C4)C2)C3)c1	.	-7%	-5%	.	21%
COc1ccc(C(=O)Nc2cccc(/C=C(\CCC(=O)O)c3nc4ccccc4s3)c2)cc1	8%	-9%	0%	-7%	-4%
Cc1cc(C)nc(SCC(=O)c2ccc(O)c(O)c2)n1	?	-23%	0%	3%	27%
CCN1CCN(Cc2nc3c(c(=O)[nH]c(=O)n3C)n2Cc2ccccc2Cl)CC1	1%	-21%	-25%	?	-8%
Cc1ccc(S(=O)(=O)Nc2nnc(C3CCCCC3)s2)cc1	-44%	-30%	-6%	-1%	-8%
COCCCNS(=O)(=O)c1ccc(Oc2ncc(C(F)(F)F)cc2Cl)cc1	1%	58%	-8%	5%	-1%
CSc1ccc(C(=O)C2CCCN(Cc3cccnc3)C2)cc1 (stereo not given)	-3%	23%	0%	2%	4%
O=C(CNc1ccc2c(c1)OCO2)N/N=C\c1cn(Cc2ccc(F)cc2)c2ccccc12	13µM*	-38%	-7%	-15%	.
O=C(c1ccc(Cl)cc1)N1CCC(c2ccncc2)CC1	.	.	.	3%	.
NS(=O)(=O)c1ccc(CCNC(=O)Cn2c(=O)c3cccn3c3ccc(F)cc32)cc1	.	.	.	15%	.
Cc1ccc(N2CC(NC(=O)c3ccc(S(=O)(=O)N4CCOCC4)cc3)CC2=O)cc1C (stereo not given)	.	.	.	-2%	.
O=C(CSc1nnc2c(n1)[nH]c1ccccc12)Nc1ccc2c(c1)OCO2	20%	8.9µM*	-4%	-1%	-4%
COc1ccc(C(c2c(C)[nH]n(-c3ccccc3)c2=O)c2c(C)[nH]n(-c3ccccc3)c2=O)cc1OC	-7%	30%	13µM*	-5%	-27%
CCOC(=O)N1CCC(NC(=O)Cn2cc3c(n2)CCCC3)CC1	-18%	2.8µM*	3%	?	-19%
SMILES	NS1 inh	AmpC no deterg	SARS PLP yeast	AmpC detergent	AMA1-RON2 inh
NNCCc1ccccc1	-21%	-13%	-4%	-7%	-8%
C=CCOC(=O)C1=C(C)NC(C)=C(C(=O)OCC=C)C1c1cn(-c2ccccc2)nc1-c1ccco1	11%	16µM*	-20%	?	0%
Cc1nc(N)c(C#N)c(-c2ccccc2)c1C	-6%	-23%	-2%	?	8%
O=c1c(O)cccc2cc(O)c(O)c(O)c12	-41%	10µM*	-1%	?	2.5µM*
O=C(CSC1=Nc2ccccc2C2=NC(CCC(=O)NC3CCCCC3)C(=O)N12)Nc1cccc(Cl)c1 (stereo not given)	.	.	.	9%	.
Nc1ccc(O)c2c1C(=O)c1ccccc1C2=O	3%	-12%	-33%	0%	7.1µM*
CCOc1ccc(-c2c(C)nn3c(C)c(C(=O)NC(C)c4ccccc4)cnc23)cc1OCC (stereo not given)	.	.	.	19%	.
COc1ccc(NC(=O)c2cc(-c3cccs3)on2)c(OC)c1	13%	-9%	2%	3%	1%
CSc1ccc(C(=O)C2CCCN(Cc3cc4ccccc4[nH]3)C2)cc1 (stereo not given)	-2%	-29%	-1%	-1%	32µM*
Nc1cccc(-c2cn3ccsc3n2)c1	.	.	.	-5%	.
CCOc1ccc(C2C(=O)N(C3CCCCCC3)CC(=O)N2CCC2=CCCCC2)cc1OC (stereo not given)	.	.	.	-1%	.
OCc1cn(-c2ccccc2)nc1-c1ccco1	-9%	-7%	-6%	?	-7%
COc1ccc(-n2c(SCC(=O)NCc3ccc(F)cc3)nc3c([nH]c4ccccc43)c2=O)cc1	.	.	.	3%	.
CCn1c(=S)sc2c(=O)n(CC(=O)Nc3ccc(OC)c(Cl)c3)c(C)nc21	1%	6.3µM*	2%	-8%	5%
O=C(NCc1ccco1)C1CCN(c2nnc(-n3cccc3)s2)CC1	-17%	0.79µM*	23%	4%	-5%
COc1cc(C(CCN2CCCC(C)C2)c2c(OC)cc(OC)c3c2OC(=O)CC3c2ccc(N(C)C)cc2)cc(OC)c1OC (stereo not given)	-55%	217%	-1%	5%	20µM*
COc1cccc(/C=N/NC(=O)c2cc(-c3cccn3C)n[nH]2)c1	16%	13µM*	-1%	-14%	-23%
OC[C@@H]1O[C@@H](O)[C@H](N=Cc2ccc3c(c2)OCO3)[C@@H](O)[C@@H]1O	1%	.	.	.	.
CCOC(=O)/C(=N/Nc1ccccc1OC)N1CCCc2ccccc21	-1%	-14%	-1%	4%	-16%
COC(=O)c1ccc(NC(=O)c2ccc(NS(=O)(=O)c3cccc4cccnc34)cc2)cc1	0%	-42%	-3%	2%	47%
CC(C)(C)NS(=O)(=O)c1ccc(Oc2ncc(C(F)(F)F)cc2Cl)cc1	-23%	5µM*	-16%	-5%	-2%
Cc1cccc(C)c1NC(=O)CCS(=O)(=O)c1ccc2c(c1)CC(C)N2C(=O)C1CC1 (stereo not given)	.	.	.	4%	.
Cc1c(C(=O)NCc2ccccc2)sc2nc3n(c(=O)c12)CCC3	.	.	.	2%	.
COC(=O)c1ccc(NC2=C(Cl)C(=O)OC2OC(=O)c2ccccc2)cc1 (stereo not given)	.	4.5µM*	-5%	10µM*	3%
O=[N+]([O-])c1ccc(O)c(C=NN2CCCCC2)c1	.	.	.	.	23%
Cc1cc(C)c(S(=O)(=O)NCCn2ccc3ccccc32)c(C)c1	-38%	40µM*	-25%	?	-7%
